Experiment [1] can be described thus: resazurin metabolic signal in HepG2 cells – cell-based, resazurin fluorescence, 24 h, PK04 Diversity Set, profiling panel (AID 1172). Further: test concentration not given here. To be noted: HepG2 viability, higher = more signal. A general note: Resazurin is reduced to fluorescent resorufin, in cell work by metabolically active cells.
A short description of experiment [2]: budding yeast growth changes without added modifier – OD600, strain BY4716, 24 h, basal condition, primary screen (AID 1173). To be noted: S. cerevisiae BY4716 growth, OD600, 24 h; higher = more signal, called active from +8 up or from −8 down.
The nature of experiment [3]: viability profiling in MM1S myeloma cells – cell-based, resazurin fluorescence, basal, 24 h, PK04 Diversity Set, profiling panel (AID 1174).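 Further: MM1S multiple myeloma cell line; test concentration not given here.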 To be noted: higher = more signal, called active from +8 up or from −8 down.
The target of experiment [4] is Dihydroorotate dehydrogenase (quinone), mitochondrial (Plasmodium falciparum (isolate 3D7)) (UniProt Q08210). Description: inhibition of P. falciparum DHODH – biochemical, C-terminal His tag, absorbance 600 nm, primary screen (AID 1175).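 Further: recombinant parasite enzyme with a five histidine tag at its C terminus; test concentration not given here.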 The following applies: PfDHODH enzyme, DCIP absorbance 600 nm; higher = more signal, called active from +8 up or from −8 down.
Dihydroorotate dehydrogenase (quinone), mitochondrial (Plasmodium falciparum (isolate 3D7)), sequence (Q08210 whole entry, looked up): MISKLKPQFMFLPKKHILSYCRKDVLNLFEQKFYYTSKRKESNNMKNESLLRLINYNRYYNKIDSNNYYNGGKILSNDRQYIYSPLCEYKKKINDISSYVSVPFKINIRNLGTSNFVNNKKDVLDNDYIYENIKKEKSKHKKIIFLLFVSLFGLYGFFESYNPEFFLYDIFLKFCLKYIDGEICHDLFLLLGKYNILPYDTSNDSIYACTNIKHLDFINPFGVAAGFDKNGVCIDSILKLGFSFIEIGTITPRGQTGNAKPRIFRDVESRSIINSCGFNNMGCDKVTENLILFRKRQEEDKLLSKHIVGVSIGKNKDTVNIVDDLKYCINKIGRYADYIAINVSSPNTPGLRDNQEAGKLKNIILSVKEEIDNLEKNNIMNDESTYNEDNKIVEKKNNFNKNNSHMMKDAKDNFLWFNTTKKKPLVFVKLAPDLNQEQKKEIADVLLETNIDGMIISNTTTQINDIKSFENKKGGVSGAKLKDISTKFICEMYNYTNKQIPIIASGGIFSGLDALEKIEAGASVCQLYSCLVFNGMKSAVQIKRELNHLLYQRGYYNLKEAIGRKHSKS
Experiment [5] can be described thus: inhibition of PAO1 biofilm formation – strain PAO1, LB-PBS medium, absorbance 600 nm, primary screen (AID 1176). Further: test concentration not given here. The following applies: P. aeruginosa PAO1 growth/biofilm, A600, 12 h; higher = more signal.
The nature of experiment [6]: growth modulation of vineyard yeast isolate – strain RM11-1a, OD600, basal, 24 h, primary screen (AID 1177).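 Further: cultures grown under basal conditions with no added stressor; test concentration not given here.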 The following applies: S. cerevisiae RM11-1a growth, OD600, 24 h; higher = more signal, called active from +8 up or from −8 down.
The nature of experiment [7]: growth of efflux-deficient E. coli DRC39 – strain DRC39, OD650, 24 h, E. coli filamentation inducers, primary screen (AID 1178).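 Further: growth measured as culture turbidity by optical density at 650 nm; test concentration not given here.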 To be noted: E. coli DRC39 acrAB, higher = more signal, called active from +8 up or from −8 down.
The nature of experiment [8]: growth of efflux-deficient E. coli DRC39 – strain DRC39, OD650, 48 h, E. coli filamentation inducers, primary screen (AID 1179).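 Further: screen aims at cell division blockers that make cells filament.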 The following applies: E. coli DRC39 delta-acrAB growth, higher = more signal, called active from +8 up or from −8 down.
Experiment [9] is described as follows: viability profiling in RPMI8226 myeloma cells – cell-based, resazurin fluorescence, basal, 24 h, PK04 Diversity Set, profiling panel (AID 1180).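 Further: RPMI8826 multiple myeloma cell line at 5000 cells per well; test concentration not given here.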 To be noted: higher = more signal.
Experiment [10] deals with E3 ubiquitin-protein ligase XIAP (Homo sapiens) (UniProt P98170). Description: small molecules binding XIAP protein – biophysical, small-molecule microarray, fluorescence 635 nm, primary screen (AID 1181).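 Further: score merges 667 nm emission and signal to noise over triplicate slides.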 To be noted: higher = more signal.
E3 ubiquitin-protein ligase XIAP (Homo sapiens), sequence (P98170 whole entry, looked up): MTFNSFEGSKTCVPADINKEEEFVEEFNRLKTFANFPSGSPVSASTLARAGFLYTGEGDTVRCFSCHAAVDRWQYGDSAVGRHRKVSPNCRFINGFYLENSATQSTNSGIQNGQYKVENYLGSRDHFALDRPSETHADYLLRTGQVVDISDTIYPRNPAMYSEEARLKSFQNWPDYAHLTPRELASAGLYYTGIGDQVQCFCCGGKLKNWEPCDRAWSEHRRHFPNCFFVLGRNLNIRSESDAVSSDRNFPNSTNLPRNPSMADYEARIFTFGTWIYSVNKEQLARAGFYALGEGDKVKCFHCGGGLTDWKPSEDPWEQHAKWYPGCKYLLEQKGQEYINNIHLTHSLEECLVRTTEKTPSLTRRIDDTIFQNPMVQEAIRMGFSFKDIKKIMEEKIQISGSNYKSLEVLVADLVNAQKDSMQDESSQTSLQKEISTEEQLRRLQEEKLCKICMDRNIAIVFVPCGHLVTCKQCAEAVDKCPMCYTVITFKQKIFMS

The source made the active and inactive calls. Unless noted, how the calls were made is not given here.

In the case of `COc1ccc([Si](C)(C)[C@@H]2[C@@H](CCO)O[C@]3(C(=O)N(Cc4ccc(N5CCCCC5=O)cc4)c4ccccc43)[C@H]2C)cc1`, the z-score was -0.723 in experiment [1]; -0.173 (inactive) in experiment [2]; -0.75 (inactive) in experiment [3]; 1.45 (inactive) in experiment [5]; 2.69 (inactive) in experiment [6]; 1.99 (inactive) in experiment [7]. Further, the z-score is 1.14 (inactive) in [8] and -2.24 in experiment [9]. Besides, the composite z-score in [4] was -3.05 (inactive); in [10], -0.184.

`[N-]=[N+]=NCc1ccccc1C[C@@]1(C(=O)N2CCCCC2)N=C(c2ccc(OCCCO)cc2)O[C@@H]1c1ccccc1`: the z-score was -0.876 in [1]; -0.59 (inactive) in experiment [2]; -5.49 (inactive) in experiment [3]; 0.137 (inactive) in experiment [5]; 1.95 (inactive) in experiment [6]; 0.297 (inactive) in experiment [7]. Further, the results for the z-score in [8] and in [9] were 0.696 (inactive) and -4.9, respectively. In addition, the composite z-score was 1.53 (inactive) in [4] and -0.279 in experiment [10].

Take `CO[C@H]1O[C@H](CO)[C@@H](OC(=O)Nc2ccccc2-c2ccccc2)[C@H](OC(=O)Nc2ccc3c(c2)OCO3)[C@H]1OC(=O)Nc1ccc2c(c1)OCO2`: the z-score was -0.396 in [1]; 1.66 (inactive) in experiment [2]; -0.262 (inactive) in [3]; 3.65 (inactive) in experiment [5]; 2.5 (inactive) in experiment [6]; 1.2 (inactive) in [7]. The results for the z-score in experiment [8] and in experiment [9] were 0.0265 (inactive) and -0.564, respectively. For the same molecule, the composite z-score in experiment [4] was -0.763 (inactive); in [10], 0.25.

For `CC(=O)NCCCC[C@@H]1NC(=O)[C@H]2C[C@@H](C(=O)NCCCC[N+](C)(C)C)[C@@H](c3cccc(OCCO)c3)N2C1=O`, the z-score in [1] is -0.704; in [2] it was 0.294 (inactive); in experiment [3], 0.785 (inactive); in experiment [5] it was 0.45 (inactive); in experiment [6], -0.724 (inactive); in experiment [7] it was 0.417 (inactive). The z-score in [8] was -0.369 (inactive); in experiment [9] it was 0.228. Further, the composite z-score in experiment [4] is -30.8 (active); in experiment [10], 0.0223.

Take `C=CCN1C(=O)[C@@]2(O[C@@H](CCn3cc([C@H](O)c4ccccc4)nn3)[C@H]([Si](C)(C)c3ccc(OC)cc3)[C@H]2C)c2cc(N3CCC3=O)ccc21`: the z-score in [1] is -0.721; in experiment [2], 0.869 (inactive); in experiment [3], -1.14 (inactive); in experiment [5] it was 1.25 (inactive); in experiment [6], 2.39 (inactive); in [7] it was 0.397 (inactive). Further, the z-score was 0.477 (inactive) in [8] and -1.09 in experiment [9]. Moreover, the values for the composite z-score in experiment [4] and in [10] were 0.936 (inactive) and -0.153, respectively.

For the molecule `COC(=O)C(CC#Cc1ccc2c(c1)[C@]1(C(=O)N2)[C@H](c2ccccc2OCCO)N2[C@H](c3ccccc3)[C@H](c3ccccc3)OC(=O)[C@H]2[C@@H]1C(=O)NC[C@H](O)c1ccccc1)C(=O)OC`, the z-score in [1] was -0.248; in experiment [2], 1.61 (inactive); in experiment [3], -6.75 (inactive); in [5] it was 2.09 (inactive); in experiment [6] it was 2.22 (inactive); in [7] it was 0.405 (inactive). The z-score was 0.615 (inactive) in experiment [8] and -6.97 in experiment [9]. Moreover, the composite z-score was -4.58 (inactive) in experiment [4] and 0.279 in experiment [10].

In the case of `CCCC[C@@H]1C[C@H]1[C@@H](NC(=O)Cc1ccccc1)c1ccc(-c2ccccc2)cc1`, the z-score in experiment [1] is 1.21; in [2] it was 0.953 (inactive); in [3], 0.143 (inactive); in experiment [5], -1.19 (inactive); in experiment [6] it was 0.636 (inactive); in [7], -0.104 (inactive). The values for the z-score in [8] and in experiment [9] were 0.289 (inactive) and -1.18, respectively. For the same molecule, the composite z-score in [4] is 0.183 (inactive); in [10], -0.0351.

In the case of `C=CCC(OC(C)=O)[C@@H]1[C@@H](N(Cc2cc3ccccc3o2)C(=O)c2ccc(C)cc2)c2cc(OCCCO)ccc2N1C(=O)Cc1ccc(OC)cc1` (stereo not given in full), the z-score in [1] was 0.564; in experiment [2] it was -0.859 (inactive); in experiment [3], 0.655 (inactive); in [5], 0.0885 (inactive); in [6], 0.634 (inactive); in experiment [7], -0.506 (inactive). Moreover, the z-score in experiment [8] is -0.0196 (inactive); in experiment [9], 0.618. Further, the composite z-score was 0.889 (inactive) in [4] and -0.102 in experiment [10].

With `COCCOC(=O)N1C(=O)[C@@]2(c3cc(C#Cc4ccc(OC)cc4)ccc31)[C@H](c1ccccc1OCCO)N1[C@H](c3ccccc3)[C@H](c3ccccc3)OC(=O)[C@H]1[C@@H]2C(=O)N1CCCCCCC1`, the z-score in experiment [1] is 0.457; in [2], 1.29 (inactive); in [3], 0.0229 (inactive); in experiment [5] it was 3.49 (inactive); in [6] it was 1.84 (inactive); in experiment [7], -0.398 (inactive). Besides, the results for the z-score in experiment [8] and in experiment [9] were 0.118 (inactive) and 0.504, respectively. For the same molecule, the results for the composite z-score in experiment [4] and in experiment [10] were -1.26 (inactive) and 0.223, respectively.

Regarding `O=C1OCC=C[C@H]2OC34C=CCN(Cn5nnc6ccccc65)C(=O)[C@H]3N(CCCO)C(=O)[C@@H]4[C@@H]12` (stereo not given in full), the z-score is -0.281 in experiment [1]; -0.68 (inactive) in experiment [2]; -0.319 (inactive) in experiment [3]; -0.0684 (inactive) in experiment [5]; -0.0325 (inactive) in [6]; -1.4 (inactive) in [7]. Moreover, the figures for the z-score in [8] and in experiment [9] were -1.1 (inactive) and -0.509, respectively. Moreover, the composite z-score in experiment [4] is -2.85 (inactive); in experiment [10], -0.105.

Regarding `O=C1O[C@H](c2ccccc2)[C@H](c2ccccc2)N2[C@H]1[C@@H](C(=O)O)[C@]1(C(=O)Nc3ccc(C#CC4=CCCCC4)cc31)[C@H]2c1ccc(O)cc1`, the z-score in experiment [1] was -0.176; in experiment [2], -1.73 (inactive); in experiment [3], 0.248 (inactive); in experiment [5], 1.42 (inactive); in experiment [6], 0.168 (inactive); in [7], -0.448 (inactive). Also, the z-score in experiment [8] was -0.174 (inactive); in experiment [9], -0.0705. Also, the results for the composite z-score in experiment [4] and in experiment [10] were -4.56 (inactive) and 0.0938, respectively.

With `C=C[C@@H](COC(C)=O)N(C(=O)OC(C)(C)C)S(=O)(=O)c1ccc(Br)cc1`, the z-score was -0.19 in [1]; -3.49 (inactive) in [2]; -2.19 (inactive) in experiment [3]; -0.938 (inactive) in experiment [5]; 0.317 (inactive) in [6]; -0.0872 (inactive) in [7]. The z-score in experiment [8] was 0.499 (inactive); in experiment [9] it was -0.288. In addition, the composite z-score is -1.25 (inactive) in experiment [4] and 0.0618 in experiment [10].

Take `Cc1ccc(S[C@]2(C(=O)O)CC(=O)N(Cc3ccccc3Cl)[C@@H]2c2ccc(CO)cc2I)cc1`: the z-score was 0.457 in experiment [1]; -3.19 (inactive) in [2]; -3.07 (inactive) in experiment [3]; 1.15 (inactive) in [5]; -0.78 (inactive) in experiment [6]; 0.0071 (inactive) in experiment [7]. The z-score is -0.26 (inactive) in experiment [8] and -2.19 in experiment [9]. The composite z-score in experiment [4] is 0.297 (inactive); in [10], -0.0388.

These data come from PubChem BioAssay.
